Laboratory results as given in the supplement of paper PMC10849652.
The full data set covers some 8,800 targets. This sample favours those with a hit. About 0.5% of all pairs of compound and target were hits.

Columns and labels:
Assay in all cases: log2 fold change, soluble protein after heating vs DMSO (PISA); higher = thermal stabilisation; K562 lysate, 10 uM; active = over 0.2 and 3.5 SD of the protein, either way, in both replicates (recomputed)
[1] = compound: C1=CC=C(C=C1)[C@H](COC2=CC3=C(C=C2)NC(=O)N3)NC(=O)C4=CC=CN(C4=O)CC5=CC(=C(C=C5)F)F
Method in brief: (§1)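 Dounce homogenisation of K562 pellets in PBS pH 7.4 with 1 mM MgCl2 produced a crude extract, used at 1 mg/mL protein. Exposure to 10 μM compound lasted 30 min, and aliquots were then heated for 3 min across 48°C-58°C, pooled and brought to 0.5% NP-40 at 4°C. The supernatant after 21,000xg for 90 min was quantified by TMTpro 16plex LC-MS/MS with channel sums equalised. Duplicate values are given as log-two fold change in thermal stability relative to solvent controls.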

[2] = compound: CC1=C(SC2=C1C(=N[C@H](C3=NN=C(N32)C)CC(=O)N)C4=CC=C(C=C4)Cl)C
Method in brief: as §1

[3] = compound: CC1=C2C(=CC=C1)N=C(N(C2=O)C3=CC=CC=C3C)CN4C=NC5=C(N=CN=C54)N
Method in brief: as §1

[4] = compound: Cc1sc2c(c1C)C(c1ccc(Cl)cc1)=N[C@@H](CC(=O)OC(C)(C)C)c1nnc(C)n1-2
Method in brief: as §1

[5] = compound: c1ccc([C@@H]2C[C@H]2NC2CCNCC2)cc1
Method in brief: as §1

Measured: log2 fold change

MORF4L1 isoform 2 (UniProt Q9UBU8)
inactive: [1] 0.012 | [2] -0.03 | [3] -0.029 | [4] -0.041 | [5] -0.035

LARP4B (UniProt Q92615)
inactive: [1] 0.031 | [2] -0.034 | [3] 0.002 | [4] 0.03 | [5] -0.037

KRR1 (UniProt Q13601)
inactive: [1] 0.019 | [2] -0.017 | [3] 0.005 | [4] 0.062 | [5] 0.035

MAD2L2 (UniProt Q9UI95)
inactive: [1] -0.032 | [2] -0.006 | [3] -0.018 | [4] -0.085 | [5] 0.096

KPNA4 (UniProt O00629)
inactive: [1] 0.06 | [2] -0.068 | [3] 0.044 | [4] 0.011 | [5] -0.169

LIMS1 isoform 3 (UniProt P48059)
inactive: [1] -0.006 | [2] 0.006 | [3] -0.026 | [4] 0.037 | [5] -0.057

LRPPRC (UniProt P42704)
inactive: [1] -0.067 | [2] 0.043 | [3] 0.049 | [4] 0.039 | [5] 0.122

MBOAT2 (UniProt Q6ZWT7)
inactive: [1] -0.011 | [2] 0 | [3] 0.121 | [4] -0.022 | [5] -0.017

LZTR1 (UniProt Q8N653)
inactive: [1] -0.237 | [2] 0.004 | [3] 0.005 | [4] -0.004 | [5] 0.036

KIFC3 isoform 6 (UniProt Q9BVG8)
inactive: [1] 0.023 | [2] 0.016 | [3] -0.178 | [4] -0.21
active: [5] -1.16

MED17 (UniProt Q9NVC6)
Chain of UniProt Q9NVC6 (Q9NVC6 whole entry, looked up): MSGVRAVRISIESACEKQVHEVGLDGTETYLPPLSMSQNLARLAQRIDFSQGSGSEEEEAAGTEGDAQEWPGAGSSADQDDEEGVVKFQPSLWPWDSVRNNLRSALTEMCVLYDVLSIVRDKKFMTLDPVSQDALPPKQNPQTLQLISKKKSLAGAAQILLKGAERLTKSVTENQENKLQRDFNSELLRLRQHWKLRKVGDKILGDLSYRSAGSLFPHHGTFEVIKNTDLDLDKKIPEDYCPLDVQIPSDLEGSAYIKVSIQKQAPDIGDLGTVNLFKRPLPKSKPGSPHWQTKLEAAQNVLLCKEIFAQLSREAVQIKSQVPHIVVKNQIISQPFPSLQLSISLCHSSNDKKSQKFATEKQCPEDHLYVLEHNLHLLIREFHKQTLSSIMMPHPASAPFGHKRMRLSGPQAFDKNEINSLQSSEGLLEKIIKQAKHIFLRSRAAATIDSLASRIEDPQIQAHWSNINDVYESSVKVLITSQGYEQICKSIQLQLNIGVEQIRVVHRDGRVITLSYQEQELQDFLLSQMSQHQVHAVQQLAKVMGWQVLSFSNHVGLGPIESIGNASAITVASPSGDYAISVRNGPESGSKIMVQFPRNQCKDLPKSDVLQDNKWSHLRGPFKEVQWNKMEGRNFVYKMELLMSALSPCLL
inactive: [1] 0.009 | [2] 0.021 | [3] 0.016 | [4] 0.021 | [5] 0.02

LAP3 (UniProt P28838)
inactive: [1] -0.043 | [2] 0.021 | [3] -0.139 | [4] -0.056 | [5] -0.285

KIF4B (UniProt Q2VIQ3)
inactive: [1] 0.035 | [2] 0.009 | [3] -0.02 | [4] 0.029 | [5] 0.013

MORC3 (UniProt Q14149)
inactive: [1] 0.013 | [2] 0 | [3] 0.003 | [4] 0.013 | [5] 0.012

LRRC7 (UniProt Q96NW7)
inactive: [1] -0.001 | [2] -0.047 | [3] -0.309 | [4] 0 | [5] -0.001

KLC2 (UniProt Q9H0B6)
Chain of UniProt Q9H0B6 (Q9H0B6 whole entry, looked up): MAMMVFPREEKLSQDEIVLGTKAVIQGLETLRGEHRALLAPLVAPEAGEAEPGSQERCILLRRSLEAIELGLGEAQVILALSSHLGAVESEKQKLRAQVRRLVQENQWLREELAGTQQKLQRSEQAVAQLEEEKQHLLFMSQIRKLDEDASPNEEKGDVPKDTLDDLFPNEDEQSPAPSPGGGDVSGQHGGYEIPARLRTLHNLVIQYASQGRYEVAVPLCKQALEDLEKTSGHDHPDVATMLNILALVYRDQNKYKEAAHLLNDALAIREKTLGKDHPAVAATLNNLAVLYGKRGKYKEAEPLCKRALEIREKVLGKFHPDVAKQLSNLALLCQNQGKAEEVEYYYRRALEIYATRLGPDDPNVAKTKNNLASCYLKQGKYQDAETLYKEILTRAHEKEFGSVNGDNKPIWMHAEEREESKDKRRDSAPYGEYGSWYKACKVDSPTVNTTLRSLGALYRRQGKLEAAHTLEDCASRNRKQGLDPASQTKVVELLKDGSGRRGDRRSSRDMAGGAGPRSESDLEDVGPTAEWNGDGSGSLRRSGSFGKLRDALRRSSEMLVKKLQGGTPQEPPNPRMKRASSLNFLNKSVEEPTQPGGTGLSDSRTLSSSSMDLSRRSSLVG
inactive: [1] -0.032 | [2] 0.016 | [3] 0.029 | [4] 0.003 | [5] 0.122

LARS (UniProt Q9P2J5)
inactive: [1] -0.02 | [2] -0.007 | [3] 0.015 | [4] 0.04 | [5] 0.077

KLC4 isoform 3 (UniProt Q9NSK0)
inactive: [1] 0.011 | [2] 0.004 | [3] -0.003 | [4] 0.01 | [5] 0.014

MED12 isoform 2 (UniProt Q93074)
Chain of UniProt Q93074 (Q93074 whole entry, looked up): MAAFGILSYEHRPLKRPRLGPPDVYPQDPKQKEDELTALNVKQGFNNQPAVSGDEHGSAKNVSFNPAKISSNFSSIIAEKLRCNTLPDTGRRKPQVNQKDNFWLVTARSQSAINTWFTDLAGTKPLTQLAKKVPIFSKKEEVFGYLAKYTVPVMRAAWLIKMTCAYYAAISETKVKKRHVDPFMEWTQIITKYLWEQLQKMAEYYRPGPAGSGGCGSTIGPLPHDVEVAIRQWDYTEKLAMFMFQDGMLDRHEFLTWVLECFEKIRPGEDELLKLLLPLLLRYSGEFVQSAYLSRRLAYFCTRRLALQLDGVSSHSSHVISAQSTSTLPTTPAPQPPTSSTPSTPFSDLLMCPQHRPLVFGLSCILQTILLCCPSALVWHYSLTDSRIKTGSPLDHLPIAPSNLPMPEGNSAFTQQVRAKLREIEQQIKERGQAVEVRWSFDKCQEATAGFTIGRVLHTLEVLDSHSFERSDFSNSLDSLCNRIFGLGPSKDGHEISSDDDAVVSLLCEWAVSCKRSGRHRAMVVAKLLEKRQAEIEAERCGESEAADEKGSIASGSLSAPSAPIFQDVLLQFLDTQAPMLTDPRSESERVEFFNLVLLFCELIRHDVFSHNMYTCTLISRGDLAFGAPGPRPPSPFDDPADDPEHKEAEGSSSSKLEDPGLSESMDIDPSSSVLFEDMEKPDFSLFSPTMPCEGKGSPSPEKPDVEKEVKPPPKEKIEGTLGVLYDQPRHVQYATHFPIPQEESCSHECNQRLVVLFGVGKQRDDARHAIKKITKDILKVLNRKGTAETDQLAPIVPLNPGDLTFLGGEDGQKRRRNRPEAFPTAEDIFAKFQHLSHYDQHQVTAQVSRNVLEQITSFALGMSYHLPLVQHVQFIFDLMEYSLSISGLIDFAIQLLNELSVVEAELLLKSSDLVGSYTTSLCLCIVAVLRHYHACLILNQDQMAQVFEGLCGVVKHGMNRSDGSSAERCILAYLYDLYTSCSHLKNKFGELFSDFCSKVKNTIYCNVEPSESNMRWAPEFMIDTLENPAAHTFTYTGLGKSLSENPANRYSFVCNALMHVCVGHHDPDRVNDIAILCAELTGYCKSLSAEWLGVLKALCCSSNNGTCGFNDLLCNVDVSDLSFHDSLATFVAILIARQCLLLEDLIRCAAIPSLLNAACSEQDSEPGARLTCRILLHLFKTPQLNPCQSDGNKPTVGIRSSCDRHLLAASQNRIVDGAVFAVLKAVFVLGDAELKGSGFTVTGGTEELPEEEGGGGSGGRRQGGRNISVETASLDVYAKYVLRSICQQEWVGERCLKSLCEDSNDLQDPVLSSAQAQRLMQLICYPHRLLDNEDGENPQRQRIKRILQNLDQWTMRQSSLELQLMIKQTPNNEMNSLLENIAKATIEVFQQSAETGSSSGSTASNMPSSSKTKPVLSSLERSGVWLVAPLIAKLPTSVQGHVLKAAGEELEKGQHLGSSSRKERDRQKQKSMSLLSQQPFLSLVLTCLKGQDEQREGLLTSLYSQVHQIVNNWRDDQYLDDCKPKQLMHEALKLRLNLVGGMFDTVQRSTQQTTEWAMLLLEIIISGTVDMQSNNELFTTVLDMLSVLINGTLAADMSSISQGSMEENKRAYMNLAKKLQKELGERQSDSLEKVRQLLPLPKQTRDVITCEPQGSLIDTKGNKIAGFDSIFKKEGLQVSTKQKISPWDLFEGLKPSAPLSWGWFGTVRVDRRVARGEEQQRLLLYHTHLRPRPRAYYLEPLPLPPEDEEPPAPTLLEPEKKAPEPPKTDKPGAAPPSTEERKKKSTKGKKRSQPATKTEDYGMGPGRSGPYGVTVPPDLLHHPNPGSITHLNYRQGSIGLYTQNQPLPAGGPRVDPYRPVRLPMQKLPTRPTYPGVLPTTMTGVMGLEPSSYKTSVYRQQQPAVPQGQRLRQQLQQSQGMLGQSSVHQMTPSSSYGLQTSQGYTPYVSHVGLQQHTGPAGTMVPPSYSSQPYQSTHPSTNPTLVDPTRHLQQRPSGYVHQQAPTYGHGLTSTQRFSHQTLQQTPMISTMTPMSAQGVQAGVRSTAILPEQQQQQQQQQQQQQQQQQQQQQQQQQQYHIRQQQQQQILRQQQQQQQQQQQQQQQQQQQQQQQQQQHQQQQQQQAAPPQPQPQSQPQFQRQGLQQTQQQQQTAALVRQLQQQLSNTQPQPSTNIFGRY
inactive: [1] 0.013 | [2] -0.024 | [3] -0.019 | [4] 0.042 | [5] 0.031

KNSTRN (UniProt Q9Y448)
inactive: [1] 0.097 | [2] -0.057 | [3] 0 | [4] 0.002 | [5] 0.034

LIMK2 isoform 3 (UniProt P53671)
inactive: [1] -0.022 | [2] -0.123 | [3] 0.038 | [4] 0.005 | [5] -0.132

MAPK6 (UniProt Q16659)
inactive: [1] 0.062 | [2] -0.015 | [3] -0.016 | [4] -0.001 | [5] -0.037

MACO1 (UniProt Q8N5G2)
Chain of UniProt Q8N5G2 (Q8N5G2 whole entry, looked up): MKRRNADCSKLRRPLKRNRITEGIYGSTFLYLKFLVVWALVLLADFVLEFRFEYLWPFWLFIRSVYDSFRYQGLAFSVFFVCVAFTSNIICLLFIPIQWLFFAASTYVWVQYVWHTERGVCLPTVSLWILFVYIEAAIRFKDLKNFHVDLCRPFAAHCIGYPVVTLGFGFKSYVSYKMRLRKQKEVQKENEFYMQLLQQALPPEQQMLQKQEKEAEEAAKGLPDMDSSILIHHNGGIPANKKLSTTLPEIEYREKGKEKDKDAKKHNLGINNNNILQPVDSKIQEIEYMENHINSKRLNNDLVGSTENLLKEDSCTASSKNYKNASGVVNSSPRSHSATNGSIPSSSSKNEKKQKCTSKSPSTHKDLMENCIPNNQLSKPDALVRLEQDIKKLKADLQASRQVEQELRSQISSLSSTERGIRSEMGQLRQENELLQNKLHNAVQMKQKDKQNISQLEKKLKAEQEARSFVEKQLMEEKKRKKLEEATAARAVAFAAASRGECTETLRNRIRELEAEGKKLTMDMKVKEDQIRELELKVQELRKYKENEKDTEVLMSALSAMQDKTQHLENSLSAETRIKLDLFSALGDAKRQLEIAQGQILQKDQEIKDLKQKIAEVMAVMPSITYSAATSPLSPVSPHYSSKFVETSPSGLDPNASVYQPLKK
inactive: [1] -0.039 | [2] -0.044 | [3] 0.125 | [4] -0.04 | [5] 0.092

MAP11 (UniProt Q8WVR3)
inactive: [1] -0.103 | [2] 0 | [3] -0.006 | [4] 0.063 | [5] -0.03

LYRM4 (UniProt Q9HD34)
inactive: [1] -0.03 | [2] 0.074 | [3] 0.077 | [4] 0.006 | [5] 0.004

LYAR (UniProt Q9NX58)
inactive: [1] 0.051 | [2] 0.015 | [3] -0.006 | [4] 0.031 | [5] 0.11

MAP2K2 (UniProt P36507)
inactive: [1] -0.04 | [2] 0.022 | [3] -0.047 | [4] -0.068 | [5] 0.064

KIFC1 (UniProt Q9BW19)
inactive: [1] 0.046 | [2] -0.008 | [3] 0.122 | [4] 0.021 | [5] 0.029

LSM8 (UniProt O95777)
inactive: [1] -0.057 | [2] -0.012 | [3] 0.017 | [4] -0.004 | [5] -0.029

MITD1 (UniProt Q8WV92)
Chain of UniProt Q8WV92 (Q8WV92 whole entry, looked up): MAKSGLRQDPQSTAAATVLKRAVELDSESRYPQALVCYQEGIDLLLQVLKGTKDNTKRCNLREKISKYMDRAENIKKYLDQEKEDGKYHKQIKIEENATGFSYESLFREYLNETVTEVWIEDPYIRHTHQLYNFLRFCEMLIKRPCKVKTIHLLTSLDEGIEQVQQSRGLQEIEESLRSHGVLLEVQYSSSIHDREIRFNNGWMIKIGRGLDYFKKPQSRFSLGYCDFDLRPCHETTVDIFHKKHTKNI
inactive: [1] -0.036 | [2] -0.038 | [3] -0.015 | [4] -0.026 | [5] 0.117

LBR (UniProt Q14739)
inactive: [1] -0.018 | [2] 0.045 | [3] 0.04 | [4] 0.007 | [5] 0.117

MOSPD2 (UniProt Q8NHP6)
inactive: [1] -0.024 | [2] 0.029 | [3] 0.047 | [4] -0.078 | [5] -0.013

MED8 isoform 2 (UniProt Q96G25)
inactive: [1] -0.047 | [2] -0.033 | [3] -0.048 | [4] -0.039 | [5] 0.063

L3HYPDH (UniProt Q96EM0)
inactive: [1] -0.022 | [2] 0.042 | [3] 0.003 | [4] -0.014 | [5] 0.01

LPIN1 isoform 7 (UniProt Q14693)
inactive: [1] 0.053 | [2] -0.003 | [3] -0.053 | [4] 0.029 | [5] 0.194

LYN (UniProt P07948)
inactive: [1] -0.063 | [2] -0.103 | [3] -0.091 | [4] -0.032 | [5] 0.011

LETM1 (UniProt O95202)
Chain of UniProt O95202 (O95202 whole entry, looked up): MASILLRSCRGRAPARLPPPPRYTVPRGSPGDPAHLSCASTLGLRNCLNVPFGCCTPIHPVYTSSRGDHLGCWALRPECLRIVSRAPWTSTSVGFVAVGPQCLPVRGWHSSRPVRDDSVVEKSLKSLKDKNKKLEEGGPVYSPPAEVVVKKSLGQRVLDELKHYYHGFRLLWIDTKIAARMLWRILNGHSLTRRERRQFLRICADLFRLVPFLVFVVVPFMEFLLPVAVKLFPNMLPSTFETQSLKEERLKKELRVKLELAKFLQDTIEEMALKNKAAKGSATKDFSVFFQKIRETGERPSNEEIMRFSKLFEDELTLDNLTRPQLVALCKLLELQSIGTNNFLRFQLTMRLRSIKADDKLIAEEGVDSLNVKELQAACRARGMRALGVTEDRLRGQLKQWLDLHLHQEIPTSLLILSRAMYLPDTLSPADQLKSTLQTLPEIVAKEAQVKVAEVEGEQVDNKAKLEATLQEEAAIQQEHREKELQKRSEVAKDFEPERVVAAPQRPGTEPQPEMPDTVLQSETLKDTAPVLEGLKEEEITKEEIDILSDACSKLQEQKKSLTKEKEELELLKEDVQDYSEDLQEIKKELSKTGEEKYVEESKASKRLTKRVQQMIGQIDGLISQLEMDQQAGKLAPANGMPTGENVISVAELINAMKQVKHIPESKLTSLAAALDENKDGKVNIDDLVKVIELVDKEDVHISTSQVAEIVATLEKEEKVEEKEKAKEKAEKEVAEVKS
inactive: [1] 0.006 | [2] -0.017 | [3] 0.002 | [4] 0.042 | [5] -0.053

MBLAC2 (UniProt Q68D91)
inactive: [1] -0.011 | [2] -0.005 | [3] 0.001 | [4] 0.013 | [5] -0.033

MPI (UniProt P34949)
inactive: [1] 0.023 | [2] -0.014 | [3] 0.033 | [4] -0.023 | [5] 0.083

MAP1S (UniProt Q66K74)
inactive: [1] 0.029 | [2] 0.011 | [3] 0.021 | [4] 0.019 | [5] 0.018

LAS1L (UniProt Q9Y4W2)
inactive: [1] -0.002 | [2] 0 | [3] -0.023 | [4] 0.02 | [5] -0.026

MPP5 (UniProt Q8N3R9)
inactive: [1] -0.044 | [2] 0.045 | [3] -0.006 | [4] 0.029 | [5] -0.11

MAPK14 isoform 2 (UniProt Q16539)
inactive: [1] 0.008 | [2] -0.053 | [3] 0.014 | [4] -0.028 | [5] 0.154

LIG4 (UniProt P49917)
inactive: [1] -0.04 | [2] 0.083 | [3] -0.056 | [4] -0.002 | [5] 0.078

MARK1 (UniProt Q9P0L2)
inactive: [1] -0.034 | [2] 0.036 | [3] 0.019 | [4] -0.006 | [5] 0.116

MAT2B (UniProt Q9NZL9)
inactive: [1] -0.008 | [2] 0.014 | [3] -0.044 | [4] -0.003 | [5] -0.002

KSR1 (UniProt Q8IVT5)
active: [5] 0.242
inactive: [1] -0.081 | [2] -0.024 | [3] 0.035 | [4] 0.035

MBD2 (UniProt Q9UBB5)
inactive: [1] 0.042 | [2] 0.008 | [3] -0.028 | [4] 0.065 | [5] 0.027

MAPK3 (UniProt P27361)
inactive: [1] 0.008 | [2] 0.006 | [3] -0.05 | [4] 0.036 | [5] -0.048

MAPK1 (UniProt P28482)
inactive: [1] 0.045 | [2] -0.006 | [3] -0.016 | [4] 0.039 | [5] 0.012

MLH1 (UniProt P40692)
inactive: [1] -0.038 | [2] -0.006 | [3] 0.006 | [4] -0.012 | [5] 0.019

MAPK8 isoform 3 (UniProt P45983)
inactive: [1] -0.01 | [2] 0.03 | [3] 0.004 | [4] 0.071 | [5] -0.026

LSS (UniProt P48449)
inactive: [1] 0.016 | [2] -0.083 | [3] 0.014 | [4] -0.012 | [5] -0.007
